From PubChem BioAssay AID651791 (National Center for Advancing Translational Sciences (NCATS), 2012)
Inconclusive results are not listed. The source made the active and inactive calls. Calls come from the whole dose curve; as a rule, active = well fitted inhibition curve with a large enough effect; inconclusive = small, poorly fitted or top-dose-only effect; inactive = no such curve, though single readings can be large or run the other way.

assay: InCell qHTS Assay for Inhibitors of the mTORC1 Signaling Pathway in MEF (Tsc2-/-, p53-/-) Cells: Hit Validation; conditions: phospho-rpS6 immunofluorescence, 24 h; activity change, negative = inhibition: at 38.3 µM (top of the series);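 note: phospho-S6 Ser235/236 signal normalized to propidium iodide cell count per well; nearly all actives have a fitted effect of over 75% in size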
Potency is the fitted concentration of half-maximal effect.

| SMILES | activity change, negative = inhibition | Potency |
| --- | --- | --- |
| CCOC(=O)c1cnc2ccc(C)cc2c1Nc1ccc(N(CC)CC)cc1 | -100% |  |
| CC1=Nc2cc(C(=O)NC(C)C)ccc2Sc2ccc(C)cc21 | -100% |  |
| CCCCNC(=O)c1ccc2c(c1)N=C(CC)c1ccccc1S2 | -16% |  |
| CCNC(=O)c1c(NC(=O)c2nc(S(=O)(=O)CC)ncc2Cl)sc2c1CCCC2 |  | 2.07 µM (active) |
| Cc1cccc(N2CCN(c3ncnc4c3nc3n4CCCCC3)CC2C)c1 (configuration not stated) |  | 5.85 µM (active) |
| CCS(=O)(=O)c1oc(-c2ccc(F)cc2)nc1S(=O)(=O)c1ccc(Br)cc1 |  | 3.69 µM (active) |
| CCOc1ccc(CCNCc2c(C(=O)O)n(Cc3ccc(C)cc3)c3cc(OC)ccc23)cc1 | -100% |  |
| O=C(COc1ccc(F)cc1)Nc1ccc(Cl)c(-c2nc3ccccc3[nH]2)c1 | -100% |  |
| CCOc1cc(-c2nnc(SCC(=O)NCc3ccccc3)nc2-c2ccc(OC)c(OCC)c2)ccc1OC | -100% |  |
| CC(C)CS(=O)(=O)c1oc(-c2ccc(F)cc2)nc1S(=O)(=O)c1ccccc1 |  | 3.29 µM (active) |
| CCCCn1c(=N)n(CCOc2ccccc2OC)c2ccccc21 |  | 7.36 µM (active) |
| CCc1cccc(NC(=O)c2oc3ccc4c(c3c2C)C(=O)CC(C)(C)O4)c1 | -100% |  |
| Cc1ccc2c(c1)cc(C(=O)Nc1ccccc1C)n2C | -18.6% |  |
| COc1ccc2nc(NC(=O)c3nc(S(=O)(=O)Cc4ccccc4)ncc3Cl)sc2c1 |  | 1.65 µM (active) |
| COc1cc2c(cc1OC)n(CC(=O)c1ccc(F)cc1)c(=O)n1nc(CCn3nc(C)cc3C)nc21 | -100% |  |
| Brc1ccc(Nc2c3c(nc4nncn24)CCC3)cc1 | -100% |  |
| CCc1ccc(S(=O)(=O)c2nnn(-c3ccc(F)cc3)c2N)cc1 | -100% |  |
| COc1cccc(/C=C(\C#N)c2nc3ccc(C)cc3[nH]2)c1 | -100% |  |
| Cc1cccc(-n2nnnc2S(C)(=O)=O)c1 |  | 3.29 µM (active) |

| SMILES | activity change, negative = inhibition | Potency |
| --- | --- | --- |
| CCOc1c(Br)cc(C2CC(=O)Nc3cc4c(cc32)OCO4)cc1OC (configuration not stated) | -100% |  |
| Cc1cccc(NS(=O)(=O)c2ccc3[nH]c4c(c3c2)CCCCCC4)c1 | -100% |  |
| CC(=O)C1=C(c2ccc(Cl)c(Cl)c2)N(C(C)=O)n2c(C)nnc2S1 |  | 7.36 µM (active) |
| CCOc1ccccc1NC(=O)Cn1nnc(C(=O)NCc2cccs2)c1N | -100% |  |
| COc1ccccc1-c1noc(CSc2nc3ccc(C)cc3[nH]2)n1 | -100% |  |
| Cc1ccc(-c2nnn(CC(=O)N(CC(=O)NCCC(C)C)c3ccc(F)cc3)n2)cc1 | -100% |  |
| CCOC(=O)c1c(C)n(-c2ccccc2)c2ccc(OC(=O)c3ccccc3)cc12 | -100% |  |
| CCOc1ccccc1Nc1nc(-c2cccc(Cl)c2)c2c(n1)-c1ccccc1OC2 | -100% |  |
| COc1ccc(N2CCN(C(=O)C3CCCN(S(=O)(=O)c4ccc5c(c4)CCCN5C(C)=O)C3)CC2)cc1 (configuration not stated) | -100% |  |
| O=C(Cn1c(=O)n(Cc2ccc3c(c2)OCO3)c(=O)c2ccc(C(=O)NC3CCCCC3)cc21)Nc1ccccc1F |  | 5.21 µM (active) |
| CCOC(=O)C1CCN(c2cc3c(cc2NC(=O)c2ccccc2Cl)n(C)c(=O)n3C)CC1 | -12.8% |  |
| CC(C(=O)NCc1cccc(Br)c1)n1ncn2cccc2c1=O (configuration not stated) | -100% |  |
| CN(CCCNC(=O)c1cc2c(Cl)nc3ccccc3c2s1)Cc1ccccc1 | -100% |  |
| COc1ccc(-c2[nH]nc3nc(-c4cc(OC)c(OC)c(OC)c4)cc(C(=O)O)c23)cc1 | -100% |  |
| COC(=O)c1cc2sc(C)cc2n1Cc1ccccc1 | -100% |  |
| CCCCN1C(=O)C(O)(CC(=O)c2ccc(CC)cc2)c2cc(Br)ccc21 (configuration not stated) | -23.7% |  |
| Cn1nnnc1SCCCNCc1cc(Cl)ccc1OCc1ccc(F)cc1 | -100% |  |
| Cc1ccc(OCC(O)Cn2c(=N)n(CCN3CCCCC3)c3ccccc32)cc1 (configuration not stated) |  | 16.5 µM (active) |
